# Assay results published in ChEMBL document CHEMBL5308504, “Tm Shift (DSF) assay results for EUbOPEN Chemogenomics Library” (2023).
# Values joined by “and” are separate entries in the source; they are usually repeats but may differ in a detail not shown here. Equal values may be shown once.
# Experiments:
# [1] = biological target: Bromodomain-containing protein 4 (Homo sapiens) (UniProt O60885); conditions: Compound concentration 20.0 uM, Protein concentration 2.0 uM, Result type QC Liability
# [2] = biological target: T1, Transcription intermediary factor 1-alpha (Homo sapiens) (UniProt O15164); conditions: Compound concentration 20.0 uM, Protein concentration 2.0 uM, Result type QC Liability
# T1 sequence (whole entry): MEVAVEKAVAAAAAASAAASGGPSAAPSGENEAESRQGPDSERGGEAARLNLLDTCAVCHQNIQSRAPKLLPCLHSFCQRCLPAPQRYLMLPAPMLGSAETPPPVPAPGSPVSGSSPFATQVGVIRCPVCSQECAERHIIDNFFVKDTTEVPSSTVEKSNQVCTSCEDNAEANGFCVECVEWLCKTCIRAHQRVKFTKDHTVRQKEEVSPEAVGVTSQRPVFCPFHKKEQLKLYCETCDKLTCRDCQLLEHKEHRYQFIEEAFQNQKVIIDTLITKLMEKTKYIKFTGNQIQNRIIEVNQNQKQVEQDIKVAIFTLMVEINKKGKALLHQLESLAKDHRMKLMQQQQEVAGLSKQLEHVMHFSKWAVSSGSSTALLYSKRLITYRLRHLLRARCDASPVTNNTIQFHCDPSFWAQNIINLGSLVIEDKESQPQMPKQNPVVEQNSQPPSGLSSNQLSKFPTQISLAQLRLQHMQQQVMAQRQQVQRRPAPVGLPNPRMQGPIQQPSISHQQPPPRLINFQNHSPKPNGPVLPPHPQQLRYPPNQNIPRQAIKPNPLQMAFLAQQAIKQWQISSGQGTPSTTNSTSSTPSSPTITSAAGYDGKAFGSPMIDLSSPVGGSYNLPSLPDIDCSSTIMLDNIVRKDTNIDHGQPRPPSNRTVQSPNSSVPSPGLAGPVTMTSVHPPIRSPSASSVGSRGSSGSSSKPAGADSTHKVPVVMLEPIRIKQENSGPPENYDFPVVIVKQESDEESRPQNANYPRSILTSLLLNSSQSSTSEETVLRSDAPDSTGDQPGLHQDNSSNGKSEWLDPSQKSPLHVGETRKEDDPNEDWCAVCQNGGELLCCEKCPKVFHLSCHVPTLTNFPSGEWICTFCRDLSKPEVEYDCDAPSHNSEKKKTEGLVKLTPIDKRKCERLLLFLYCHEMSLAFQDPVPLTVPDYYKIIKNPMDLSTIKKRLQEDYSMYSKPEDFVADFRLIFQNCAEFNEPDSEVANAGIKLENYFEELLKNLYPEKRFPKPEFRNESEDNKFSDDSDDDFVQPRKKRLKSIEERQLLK
SMILES,ΔTm [1],ΔTm [2]
Cc1c(-c2c(F)cc(C(N)=O)c3[nH]c4c(c23)CC[C@H](C(C)(C)O)C4)cccc1-n1c(=O)c2cccc(F)c2n(C)c1=O,-0.86 °C,0.6 °C
COc1ncc(-c2cc(-c3ncc(CN4C[C@@H](C)O[C@@H](C)C4)o3)c3cn[nH]c3c2)cc1NS(C)(=O)=O,0.37 °C,-1.87 °C
CNC(=O)c1cc(C(=O)N[C@H]2[C@@H]3COC[C@@H]32)cc2c1O[C@H](CF)[C@H]2c1ccccc1,–,-2.73 °C
CC(=O)Nc1nc(CN2CCC[C@H](Cc3cc(C)nc(C)c3)C2)cs1,0.35 °C,-1.42 °C
COc1cc(N2CCN(C)CC2)ccc1Nc1ncc2c(n1)N(C)c1ccccc1C(=O)N2CC(F)(F)F,-1.21 °C,-2.27 °C
COc1ccccc1S(=O)(=O)Nc1ccc2c(c1)CN(C)C(=O)N2,–,-1.03 °C
Cc1ccc(-c2cn3nc(C(=O)NC4(c5ccc(F)cc5)CN(C)C4)c(C(C)C)c3c(=O)[nH]2)cc1C,-24.1 °C,0.46 °C
COc1ccc2c(O[C@@H]3C[C@H]4C(=O)N[C@]5(C(=O)NS(=O)(=O)C6(C)CC6)CC5/C=C\CCCCC[C@H](NC(=O)c5ccn(C)n5)C(=O)N4C3)cc(OC(C)C)nc2c1C (some centres undefined),1.29 °C,0.91 °C
CCc1cnn2c(NCc3ccc[n+]([O-])c3)cc(N3CCCCC3CCO)nc12 (centres undefined),-0.63 °C,-2.72 °C
CCC(F)(F)c1cc(N2CCC(S(C)(=O)=O)CC2)nc2sc(C(N)=O)c(N)c12,-3.68 °C and -1.82 °C and -0.22 °C,0.36 °C and -3.9 °C and -0.99 °C
COc1cc2nc(C)nc(NC3(c4ccccc4)CC3)c2cc1OC,-0.74 °C,0.43 °C
O=C(O)CCCN1CCC[C@H]1COc1ccc(Oc2ccc(Cl)cc2)cc1,-2.86 °C,-0.92 °C
COc1cc(F)ccc1-c1cc(Nc2cc(CS(C)(=N)=O)ccn2)ncc1F (centres undefined),0.98 °C,-2.98 °C
COCc1nc2cnc3cc(-c4c(C)noc4C)c(OC[C@H]4CCNC4)cc3c2n1[C@H](C)c1ccccc1,–,-1.74 °C
NCc1ccc(OCCCc2sc(-c3ccc4c(c3)/C(=N/Nc3nc5ccccc5s3)CCC4)nc2C(=O)O)cc1,-11 °C,-0.58 °C
Cc1cc(=O)n(C)c2cc(N3C(=O)CC[C@H](NS(=O)(=O)CC(C)C)[C@H]3c3ccc(Cl)cc3)ccc12,-3.01 °C,-3.49 °C

SMILES,ΔTm [1],ΔTm [2]
CNC(=O)c1cc(C(=O)N[C@H]2[C@@H]3COC[C@@H]32)cc2c1O[C@@H](CF)[C@@H]2c1ccccc1,–,-2.85 °C
Nc1ncc2c(n1)-c1c([nH]c3ccc(C4CC4)cc13)CCCC2,-1.04 °C,-1.92 °C
CS(=O)(=O)NCC[C@H](NC(=O)c1cncc2c1cnn2-c1ccc(F)cc1)c1ccnc(S(C)(=O)=O)c1,-0.38 °C,0.28 °C
CNc1nc(-c2ccc3c(N)n[nH]c3c2)cc(N2C[C@@H](C(=O)NC3CCCCC3)CC[C@H]2C)n1,0.26 °C,-2.05 °C
COc1cc(C(N)=O)nc(-c2cccc(C#C[C@]3(O)CCN(C)C3=O)c2)c1,-0.77 °C,-0.62 °C
Cc1cc2c(ncn2C2(C)CN(C(=O)c3ccn(CC4CCN([C@H]5C=CCCCC5)CC4)c3)C2)c(N)n1,-1.87 °C,-2.7 °C
CCNC(=O)c1ccc2c(c1)NC(=O)/C2=C(\Nc1ccc(CN(C)C)cc1)c1ccccc1,–,0.37 °C and -3.62 °C
CN1CCN(c2ccc(/C=C(\C#N)c3ccccc3Br)cc2)CC1,-4.31 °C,-4.7 °C
COc1cc(C)c(S(=O)(=O)N(C)CCC(=O)N[C@H]2CC[C@@H](N3CCC4CN(C)CC4C3)CC2)c(C)c1 (some centres undefined),-4.82 °C,-0.4 °C
CC[C@@H]1C(=O)N(C)c2cnc(Nc3ccc(C(=O)NC4CCN(C)CC4)cc3OC)nc2N1C1CCCC1,6.02 °C,0.07 °C
C[C@H](NC(=O)c1cnc2n1[C@](C)(Cc1ccc(C#N)cc1)C(=O)N2c1cc(Cl)c(F)c(Cl)c1)C(=O)NC1(c2ccccn2)CC1,5.21 °C,0 °C
CN1CCN(C(=O)c2ccc(N(C)c3ncc(C(F)(F)F)c(N[C@@H]4CCC[C@@H]4C(N)=O)n3)cc2)CC1,-1.86 °C,0.25 °C
CN1CCN(C(=O)c2ccc3cc2OCCOCCNc2ccn4ncc-3c4n2)CC1,0.71 °C,-0.01 °C
CCS(=O)(=O)c1cc2cc(C[C@](O)(CC(C)(C)c3ccc(F)cc3C(N)=O)C(F)(F)F)[nH]c2cn1,-2.16 °C,0.37 °C
COc1cc(-c2cn(C)c(=O)c3cnccc23)c(OC)cc1CN(C)C,-0.72 °C,0.32 °C
CC(C)(O)CNC(=O)N1C(=O)N(c2cccc(C(F)(F)F)c2)C2=C(C(=O)CC2)[C@H]1c1ccc(C#N)cc1,0.34 °C,0.22 °C
